Results published in PubChem BioAssay (NCI).
The panel holds about 83,000 compounds, 20% with a hit somewhere; the sample as a whole holds those more often.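 Step 1: grow cells in 96-well plates. Step 2: add test compound at a single concentration. Step 3: incubate 48 h. Step 4: record percent growth.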 Calls of active or inactive are those of the source. Rule for the calls: active = growth percent below 10; inactive = the rest.

Legend:
Assay in all cases: NCI-60 one-dose screen, 48 h (100 = growth as untreated, 0 = no growth, -100 = all killed)
Details in all cases: 10 µM unless noted
[1] = system: SN12C renal
[2] = system: UO-31 renal
[3] = system: TK-10 renal
[4] = system: ACHN renal
[5] = system: CAKI-1 renal
[6] = system: A498 renal
[7] = system: CCRF-CEM leukemia
[8] = system: MOLT-4 leukemia
[9] = system: SR leukemia

Measured: growth

CCN(CC)c1cc(C)c2cc(NC(=O)c3cccc(OC)c3)ccc2n1
inactive: [1] 79.1% | [2] 81.6% | [3] 114% | [4] 91.2% | [5] 73.2% | [6] 29.2% | [7] 24.8% | [8] 32.7% | [9] 43.5%

CCn1c(SCC(=O)Nc2cc(C(F)(F)F)ccc2Cl)nc2ccccc2c1=O
inactive: [1] 57.1% | [2] 22.7% | [3] 33.7% | [4] 39.1% | [5] 48.4% | [6] 35.6%
active: [7] -3.31% | [8] -7.72% | [9] -16.2%

O=C(CSc1ccc2nnc(-c3cccc(F)c3)n2n1)Nc1ccc2c(c1)OCO2
inactive: [1] 80.5% | [2] 70.4% | [3] 112% | [4] 87.9% | [5] 84.1% | [6] 104% | [7] 32.5% | [8] 62.1% | [9] 56.3%

CCOc1ccc(-c2nonc2NC(=O)c2cccc(C)c2)cc1OCC
active: [8] 4.22% | [9] -34.7%
inactive: [1] 70.2% | [2] 70% | [3] 79.2% | [4] 83.9% | [5] 59.8% | [6] 39.4% | [7] 23.1%

CCOc1cc(Cl)c(C(C)NC(=O)c2cccc(OC)c2)cc1OCC (stereo unspecified)
inactive: [6] 26.2%
active: [1] -23.3% | [2] -92.5% | [3] -62.4% | [4] -73.3% | [5] -39.1% | [7] -24.5% | [8] -10.2% | [9] -19.1%

COc1ccc(CN2CCCC(C(=O)c3ccc(C(F)(F)F)cc3)C2)c(O)c1 (stereo unspecified)
inactive: [1] 31.8% | [2] 26.4% | [3] 34.6% | [4] 38% | [5] 32.6% | [6] 15.2% | [8] 13.6%
active: [7] 8.95% | [9] 3.77%

Clc1ncccc1Nc1ccc2nnc(-c3ccncc3)n2n1
inactive: [1] 100% | [2] 75% | [3] 112% | [4] 101% | [5] 91.8% | [6] 116% | [7] 91.2% | [8] 93.4% | [9] 71.3%

O=S(=O)(c1ccccc1)n1cc2c(c1-c1ccccc1)CCc1sc(Nc3ccccc3)nc1-2
inactive: [1] 77.1% | [2] 70.4% | [3] 100% | [4] 77.9% | [5] 75.8% | [6] 89.4% | [7] 72.6% | [8] 76% | [9] 79.3%

O=C(Nc1ccc(-c2nc3ccc(NC(=O)c4ccc(Cl)cc4)cc3[nH]2)cc1)c1ccc(Cl)cc1
active: [2] -5.85% | [3] -27.9% | [4] 9.32% | [7] 1.27% | [8] 3.96% | [9] -24.9%
inactive: [1] 24.5% | [5] 27.2% | [6] 58.7%

COc1cc(C#N)cc2[nH]c(=O)oc12
inactive: [1] 115% | [2] 85.6% | [3] 103% | [4] 99.7% | [5] 91.8% | [6] 82.5% | [7] 109% | [8] 123% | [9] 120%

CCCC(c1nnnn1C1CCCCC1)N1CCN(C(=O)c2ccco2)CC1 (stereo unspecified)
active: [9] 6.95%
inactive: [1] 73.6% | [2] 82.3% | [3] 86.7% | [4] 84.6% | [5] 66.4% | [6] 44.1% | [7] 24.1% | [8] 26.9%

NNC(=O)CNC(=O)Nc1n[nH]c(=S)s1
inactive: [1] 98.1% | [2] 73.6% | [3] 107% | [4] 94.4% | [5] 98.3% | [6] 98.3% | [7] 93% | [8] 89.5% | [9] 83.3%

COc1ccc(Nc2cc(C)nc(NCc3ccccc3)n2)cc1
active: [7] -3.8% | [8] 3.02% | [9] 0.982%
inactive: [1] 38.2% | [2] 42% | [3] 37.9% | [4] 36.3% | [5] 30.8% | [6] 81%

NC(CCl)=NCCC[C@H](N)C(=O)O
inactive: [1] 93.3% | [2] 85.2% | [3] 96.7% | [4] 105% | [5] 97.2% | [6] 102% | [7] 94.6% | [8] 104% | [9] 93.5%

CCOC(=O)c1c(Cl)c2c(n1Cc1ccccc1)-c1oncc1CCC2
inactive: [1] 63.9% | [2] 72.4% | [3] 98.9% | [4] 65.8% | [5] 59.5% | [6] 56.9% | [7] 59.7% | [8] 52.6%
active: [9] 0.79%

CCCCC(O)(c1ccc(Cl)cc1)C(CN1CCOCC1)c1ccc(Cl)cc1 (stereo unspecified)
active: [1] 9.55% | [8] 6.34% | [9] 5.35%
inactive: [2] 16.1% | [3] 52.9% | [4] 33.2% | [5] 26.5% | [6] 36% | [7] 22.3%

CCOc1cc2c(cc1OCC)C(c1cc(C)c(O)c(C)c1)NCC2 (stereo unspecified)
inactive: [1] 95.7% | [2] 73.4% | [3] 107% | [4] 94.2% | [5] 85.2% | [6] 88.1% | [7] 89.6% | [8] 96.3% | [9] 80.7%

c1ccc2cc3c(Nc4ccc(N5CCOCC5)cc4)ccnc3cc2c1
inactive: [1] 94.5% | [2] 81.2% | [3] 107% | [4] 94.8% | [5] 92.8% | [6] 77.6% | [7] 77.4% | [8] 78.1% | [9] 81.3%

COc1ccc(Nc2nc(N/N=C/c3ccc(O)cc3)nc(Nc3ccc([N+](=O)[O-])cc3)n2)cc1
inactive: [1] 103% | [2] 103% | [3] 115% | [4] 103% | [5] 123% | [6] 105% | [7] 99.9% | [8] 108% | [9] 105%

FC(F)(F)c1cccc(Nc2nc3ccccc3nc2Nc2cccc(C(F)(F)F)c2)c1
active: [2] -74.7% | [3] -50.1% | [4] -21.5% | [5] -1.66% | [7] -2.8% | [8] -11.2% | [9] -29.4%
inactive: [1] 32.3% | [6] 54%

CCOC(=O)c1cc2c(n1Cc1ccccc1OC)-c1oncc1CCC2
inactive: [1] 53.3% | [2] 45.2% | [3] 59.4% | [4] 53.4% | [5] 35.8% | [8] 28.4%
active: [6] -2.62% | [7] 8.18% | [9] 4.65%

COc1nccc2cc3c(=O)n4c(cc5ccccc54)c(=O)n3c12
inactive: [1] 95.7% | [2] 53.4% | [3] 131% | [4] 96% | [5] 92.5% | [6] 108% | [7] 96.5% | [8] 86.3% | [9] 87.1%

Cc1ccc(Cn2c(N3CCC(C(=O)NCc4cccs4)CC3)nc3ccccc32)cc1
inactive: [1] 87.9% | [2] 65% | [3] 95.7% | [4] 98.5% | [5] 89.1% | [6] 62.4% | [8] 21.6%
active: [7] 8.48% | [9] -37%

CN(C)c1ccc(N=Cc2ccc(N3CCOCC3)cc2)cc1
inactive: [1] 79% | [2] 71.4% | [3] 116% | [4] 88.8% | [5] 86.6% | [6] 91.7% | [7] 58.8% | [8] 65.2% | [9] 75.6%

CCN1CCN(c2cc(C)c3cc(NC(=O)c4ccc(OC)c(OC)c4)ccc3n2)CC1
active: [6] -3.67% | [7] 7.94% | [9] 1.64%
inactive: [1] 44.7% | [2] 54% | [3] 57.6% | [4] 58.4% | [5] 48.1% | [8] 16.2%

C1=CC2(C=C1)OC21CCC2(C=CC3(C2)OC3C2CCCCC2)CC1 (stereo unspecified)
inactive: [1] 105% | [2] 96.8% | [3] 113% | [4] 104% | [5] 93.6% | [6] 97.2% | [7] 97.1% | [8] 95.6% | [9] 90.7%

CCc1ccc(CNCC(O)c2ccccc2)cc1 (stereo unspecified)
active: [9] 3.88%
inactive: [1] 76.4% | [2] 34.6% | [3] 80.7% | [4] 72.2% | [5] 66.4% | [6] 67.8% | [7] 28.7% | [8] 19.2%

OC(CNC1CCCCC1)Cn1c2ccc(I)cc2c2cc(I)ccc21 (stereo unspecified)
inactive: [1] 70.1% | [2] 47.7% | [3] 94.6% | [4] 75.4% | [5] 63.9% | [6] 87.8% | [7] 78.1% | [8] 68.2% | [9] 68.1%

COc1ccccc1CNC(=O)C1c2ccccc2C(=O)N(CC(C)C)C1c1cccs1 (stereo unspecified)
inactive: [1] 76.6% | [2] 92% | [3] 75.9% | [4] 54.2% | [5] 53.4% | [6] 42.4% | [7] 24% | [8] 27.1% | [9] 17.3%
